Bioassay records from PubChem BioAssay.
Marburg entry inh: blocks Marburg virus binding to or entry into cells. Marburg virus pseudotyped entry inhibition, cell reporter. Potency, µM (titrated, usually from 37.8 µM), without a hit: at the top dose activity change, negative = inhibition, most hits filed as inhibitors. 300,000 tested, 1.8% active; calls by dose curve; tested in HEK293 cells
FMDV antiviral: blocks foot and mouth disease virus; 410,000 tested, 1.2% active; FMDV antiviral cell-based qHTS; AID 1159524; Potency, µM (highest dose often 57.9 µM), for inactives: top-dose activity change, negative = inhibition, usual class: inhibitors; calls by dose curve; tested in HEK293T cells; further: read-out not given here; nearly all actives have a fitted effect of over 45% in size
Lassa entry inh: inhibitors of Lassa virus binding or cell entry; Potency, µM (highest dose often 37.9 µM), for the others: at the top dose activity change, negative = inhibition, usual class: inhibitors; Lassa virus pseudotype entry inhibition, cell reporter; AID 540256; 300,000 tested, 1.2% active; calls by dose curve; tested in HEK293 cells; further: nearly all actives have a fitted effect of over 50% in size
VACV Venus inh: inhibitors of vaccinia virus (Venus reporter). Vaccinia virus Venus reporter expression, fluorescence. Potency, µM (series often up to 36.5 µM), without a hit: at the top dose activity change, negative = inhibition, most hits filed as inhibitors. 330,000 tested, 0.46% active. AID 720580; calls by dose curve; tested in A549 cells; further: nearly all actives have a fitted effect of over 30% in size
VACV mCherry inh: inhibitors of vaccinia virus infection (mCherry reporter signal); Vaccinia virus mCherry reporter infection, fluorescence; Potency, µM (series often up to 36.5 µM), for inactives: at the top dose activity change, negative = inhibition, usual class: inhibitors; 310,000 tested, 0.63% active; calls by dose curve; tested in A549 cells; further: nearly all actives have a fitted effect of over 35% in size
Starred values were filed as active, the others as inactive; i = inactive; ? = inconclusive; · = no result shown; [ ] = dose if it differs, or a comment. The list is not random: actives were taken first. Their share in the collection is about 3.2%. On the % scale 0 is the no-effect control and ±100 the full control effect; potency means the concentration at half of the fitted maximal effect.

SMILES	Marburg entry inh	FMDV antiviral	Lassa entry inh	VACV Venus inh	VACV mCherry inh
Cc1cccc2nc(-c3ccccc3)nc(N[C@@H](CO)c3ccccc3)c12	?	-2.9%	?	-20.6%	?
O=C(C1CCCN(S(=O)(=O)c2ccc(Br)s2)C1)N1CCN(c2ccccc2)CC1 (configuration not stated)	?	?	?	-22.6%	-17.4%
CC(=O)c1cccc(NS(=O)(=O)c2c(C)noc2C)c1	-28.0%	31.1%	2.1%	-3.8%	-14.5%
CCCCc1nn2c(=O)cc(COC(=O)C3CCCCC3)nc2s1	·	-22.5%	2.9%[46.1 µM]	9.7%	1.6%
O=C(Nc1ccc2c(c1)CCC2)C1CCCN(c2ncccn2)C1 (configuration not stated)	?	0.0%	21.8%	·	·
Cn1ncc(S(=O)(=O)Cc2ccccc2)c(Br)c1=O	-18.4%	·	9.2µM*	·	·
CS(=O)(=O)Nc1ccccc1C(=O)Nc1cc(Cl)cc(Cl)c1	?	?	?	11.2µM*	7.94µM*
COC(=O)[C@@H]1C[C@@]23C(=NN=C(SC)C2Nc2ccccc23)N1C(C)=O (some centres not stated)	-22.9%[14.2 µM]	·	·	·	·
CC1OC(CCc2cccc(Cl)c2)Cc2[nH][nH]c(=O)c21 (configuration not stated)	·	21.6%	·	-1.9%	-5.9%
O=C(c1ccc2c(c1)N(Cc1ccccc1F)C(=O)c1ccccc1S2(=O)=O)N1CCN(c2ccccn2)CC1	0.6%[46.1 µM]	-4.6%	-5.4%[46.1 µM]	3.4%	8.5%
COc1ccc(Br)cc1CSC(=N)N	12.6µM*	-25.4%	-0.3%[46.1 µM]	0.4%	-6.1%
CCc1ccc(C2c3c(-c4cc(C)ccc4O)n[nH]c3C(=O)N2Cc2cccnc2)cc1 (configuration not stated)	12.6µM*	?	?	-10.4%	-10.2%
COc1ccccc1-[n+]1c(C)cc(/C=C2\Sc3ccccc3N2C)cc1C	·	3.98µM*	·	·	·
CC/C(=N\N1CCCCCC1)c1c(O)n(-c2ccc(C)cc2)c(=O)[nH]c1=O	11.2%	0.0%	0.398µM*	-17.6%	i
COc1cc(NS(=O)(=O)c2cc3c(cc2C)n(C)c(=O)c(=O)n3C)cc(OC)c1	·	39.2%	?	-7.5%	-13.5%
C/C=C(/C)C(=O)O[C@H]1C(C)=C2[C@H]([C@@H]1OC(=O)CCCCCCC)[C@@](C)(OC(C)=O)C[C@H](OC(=O)CCC)[C@@]1(O)[C@H]2OC(=O)[C@@]1(C)O	0.146µM*	1.4%[39.8 µM]	0.326µM*	-11.9%[20.9 µM]	-2.0%[20.9 µM]
O=C(c1ccc2c(c1)N(Cc1cccc(Cl)c1)C(=O)c1ccccc1S2(=O)=O)N1CCC(Cc2ccccc2)CC1	·	-7.5%	-20.2%[46.1 µM]	-14.0%	-5.6%
CC1=CC(C)(C)Nc2ccc(OC(=O)CN3C(=O)c4ccccc4C3=O)cc21	?	?	?	65.4%	-11.7%
O=C(O)c1cc(N2C(=O)C=CC2=O)cc(N2C(=O)C=CC2=O)c1	10µM*	-19.2%	-20.4%	-18.9%	-19.2%
Cc1ccc(NC(=O)c2ccc(CNS(=O)(=O)c3ccc4c(c3)C(C)(C)C(=O)N4C)cc2)cc1	·	?	19.6%[46.1 µM]	-1.7%	-4.5%
Cc1ccc2nc(-c3ccc(C)c(NC(=O)COc4ccc(Br)cc4)c3)oc2c1	·	·	·	-13.5%	-4.3%
O=C(OCc1ccccc1)N1CCOCCOCCN(C(=O)OCc2ccccc2)CCOCCOCC1	?	22.4µM*	?	-15.2%	-17.6%
C=CCOC(=O)C(C(C)=O)[C@@H](NC(=O)OC)c1ccc(Cl)cc1 (some centres not stated)	-10.3%[14.2 µM]	·	·	·	·
COc1cc(C(=O)Nc2nc(-c3ccc(Cl)cc3)c(C)s2)ccc1OCC(=O)Nc1ccc(F)cc1	?	28.2µM*	10µM*	-10.2%	-11.0%
CC(C)S(=O)(=O)N1CCCC(C(=O)c2cccc(Cl)c2)C1 (configuration not stated)	-3.0%[46.1 µM]	-15.8%	?	-13.9%	-7.1%
SMILES	Marburg entry inh	FMDV antiviral	Lassa entry inh	VACV Venus inh	VACV mCherry inh
NC1=NC[C@H](c2ccccc2)N1CCc1cc(C(F)(F)F)cc(C(F)(F)F)c1	·	?	·	10µM*	10µM*
COCCn1c(-c2ccccc2)csc1=Nc1cccnc1	?	?	6.4%[46.1 µM]	-7.3%	i
Cc1ccc(C(CC(=O)O)NC(=O)c2ccc(S(=O)(=O)N3CC(C)OC(C)C3)cc2)cc1 (configuration not stated)	·	-10.0%	·	·	·
O=C(N/N=C/c1cccc(F)c1)c1csc2c1CCCC2	?	6.0%	?	-19.1%	·
CN=C1c2cc3cc(OC)ccc3n2CCN1Cc1ccccc1	11.2µM*	-23.8%	?	-27.4%	?
CN(C)CCNC(=O)/C(=C/c1ccc(-c2ccc(Cl)cc2)o1)NC(=O)c1ccccc1	11.6µM*	?	?	?	-4.3%
CCN(CC)c1ccc(/C=N/Nc2nc(C)cc(=O)[nH]2)c(O)c1	0.517µM*	15.2%	0.82µM*	?	0.891µM*
CCCCCCN1C[C@H](n2cc(-c3ccc(F)cc3)nn2)[C@@H](O)C[C@@H]1c1ccccc1	·	-26.6%	·	-5.2%	-20.5%
NC1=NC[C@@H](CC2CCCCC2)N1CCc1cc(C(F)(F)F)cc(C(F)(F)F)c1	·	35.5µM*	·	10µM*	?
C[C@]1(C(=O)CSc2nc3ccccc3[nH]2)CCC(=O)O1	-1.1%	·	·	·	·
C/C(=N\Nc1ccc(S(N)(=O)=O)cc1[N+](=O)[O-])c1ccc2c(c1)OCO2	?	35.5µM*	-1.4%	?	-13.0%
CCCCN(C(=O)c1cccc2c(=O)c(C)c(-c3ccccc3)oc12)c1ccccc1	?	?	11.6µM*	·	·
CN(c1ccc(OCC(=O)Nc2ccc3[nH]c(=O)[nH]c3c2)cc1)S(=O)(=O)c1ccc(Cl)cc1	?	-7.9%	23.1µM*	·	·
Nc1nc(CN2CCN(c3ccccn3)CC2)nc(Nc2ccc(F)cc2)n1	2.59µM*	?	?	·	·
CC(C)c1ccc(/C=C/C(=O)Nn2cnnc2)cc1	·	·	·	-4.5%	-9.1%
CCOC(=O)c1cc(-c2ccccc2)n(CCC(=O)NCCc2ccccc2)c1C	·	-9.9%	11.2µM*	0.3%	-15.8%
Cc1nc(-c2ccc(S(=O)(=O)Nc3cc(Cl)ccc3C)cc2)co1	·	33.0%	-10.4%[46.1 µM]	0.8%	-5.7%
Cc1[nH]c(=O)[nH]c(=O)c1S(=O)(=O)Nc1cccc(Cl)c1C	6.4%[46.1 µM]	-12.6%	23.6%[46.1 µM]	5.1%	5.2%
Cc1ccc(-c2ccnc(-n3ncc(C(=O)NCCN4CCOCC4)c3C3CC3)n2)o1	·	-21.0%	·	-18.5%	i
CN(CC(=O)Nc1ccccc1C(F)(F)F)C(=O)CSc1nnc(-c2ccncc2)n1C	·	4.3%	·	·	·
CC(=O)NC1=C(N(C)C2CCS(=O)(=O)C2)C(=O)c2ccccc2C1=O (configuration not stated)	?	12.6µM*	7.08µM*	-1.2%	-10.5%
Cc1ccccc1Nc1oc(-c2ccccc2)nc1-c1ccc(C(F)(F)F)cc1	16.6%[14.2 µM]	·	?	·	·
COc1ccc(NC(=O)c2ccc3[nH]c(C)cc(=O)c3c2)cc1	20.9%[46.1 µM]	4.8%	-1.9%[46.1 µM]	-15.1%	-9.4%
COc1cccc(-c2nc(NC3CCCC3)c3ccccc3n2)c1O	·	28.2µM*	·	·	·
COc1cccc(OCC(O)CN2CCC(CN3C(=O)c4cccc5cccc(c45)C3=O)CC2)c1 (configuration not stated)	?	?	?	-23.5%	-22.8%
